Test results reported in the supplement of paper PMC10849652.
Targets with a hit are over-represented here; the source holds about 7,900 in all. About 0.6% of all pairs of compound and target were hits. A number with no mark means an inactive call.

These targets were tested with C1=CC=C(C=C1)[C@H](COC2=CC3=C(C=C2)NC(=O)N3)NC(=O)C4=CC=CN(C4=O)CC5=CC(=C(C=C5)F)F (assay: log2 fold change, soluble protein after heating vs DMSO (PISA); higher = thermal stabilisation; K562 cells, 10 uM, 30 min; active = over 0.2 and 3.5 SD of the protein, either way, in both replicates (recomputed)).
Outline: (§1)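 K562 cells at 2×10^6 cells/mL were given 10 μM compound for 30 min. Aliquots then went through 3 min of heating across 48°C-58°C, were pooled, and were extracted in PBS with 0.5% NP-40 at 4°C, and the supernatant after 21,000xg for 90 min was quantified by TMTpro 16plex LC-MS/MS with channel sums equalised. Thermal stability relative to control samples, from duplicates, is given as log2 fold change.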

Sequence of UniProt Q8WUI4 (Q8WUI4 whole entry, looked up): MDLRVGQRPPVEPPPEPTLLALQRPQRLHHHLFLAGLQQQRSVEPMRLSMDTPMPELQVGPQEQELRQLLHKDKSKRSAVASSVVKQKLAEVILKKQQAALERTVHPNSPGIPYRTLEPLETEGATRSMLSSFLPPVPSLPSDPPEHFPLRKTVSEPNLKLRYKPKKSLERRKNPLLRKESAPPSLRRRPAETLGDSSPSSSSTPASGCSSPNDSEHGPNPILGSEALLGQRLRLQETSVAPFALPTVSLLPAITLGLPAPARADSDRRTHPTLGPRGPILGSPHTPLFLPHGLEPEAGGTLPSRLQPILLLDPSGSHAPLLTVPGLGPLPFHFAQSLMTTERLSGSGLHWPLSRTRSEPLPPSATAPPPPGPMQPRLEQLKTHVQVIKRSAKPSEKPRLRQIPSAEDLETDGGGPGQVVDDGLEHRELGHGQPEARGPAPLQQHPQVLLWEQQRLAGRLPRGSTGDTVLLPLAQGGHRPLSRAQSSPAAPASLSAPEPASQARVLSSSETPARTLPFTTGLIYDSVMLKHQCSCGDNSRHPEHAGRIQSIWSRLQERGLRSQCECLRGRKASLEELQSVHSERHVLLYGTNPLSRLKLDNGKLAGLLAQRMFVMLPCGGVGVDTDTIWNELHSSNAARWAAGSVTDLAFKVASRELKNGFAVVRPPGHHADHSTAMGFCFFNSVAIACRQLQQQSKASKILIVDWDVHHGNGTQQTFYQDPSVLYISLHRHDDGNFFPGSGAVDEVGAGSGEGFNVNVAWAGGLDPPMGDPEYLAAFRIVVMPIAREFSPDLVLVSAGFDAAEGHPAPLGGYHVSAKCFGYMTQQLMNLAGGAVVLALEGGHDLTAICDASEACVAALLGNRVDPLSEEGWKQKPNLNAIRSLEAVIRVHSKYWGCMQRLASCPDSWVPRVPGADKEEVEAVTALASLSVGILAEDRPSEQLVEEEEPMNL
Sequence of UniProt Q8TEQ6 (Q8TEQ6 whole entry, looked up): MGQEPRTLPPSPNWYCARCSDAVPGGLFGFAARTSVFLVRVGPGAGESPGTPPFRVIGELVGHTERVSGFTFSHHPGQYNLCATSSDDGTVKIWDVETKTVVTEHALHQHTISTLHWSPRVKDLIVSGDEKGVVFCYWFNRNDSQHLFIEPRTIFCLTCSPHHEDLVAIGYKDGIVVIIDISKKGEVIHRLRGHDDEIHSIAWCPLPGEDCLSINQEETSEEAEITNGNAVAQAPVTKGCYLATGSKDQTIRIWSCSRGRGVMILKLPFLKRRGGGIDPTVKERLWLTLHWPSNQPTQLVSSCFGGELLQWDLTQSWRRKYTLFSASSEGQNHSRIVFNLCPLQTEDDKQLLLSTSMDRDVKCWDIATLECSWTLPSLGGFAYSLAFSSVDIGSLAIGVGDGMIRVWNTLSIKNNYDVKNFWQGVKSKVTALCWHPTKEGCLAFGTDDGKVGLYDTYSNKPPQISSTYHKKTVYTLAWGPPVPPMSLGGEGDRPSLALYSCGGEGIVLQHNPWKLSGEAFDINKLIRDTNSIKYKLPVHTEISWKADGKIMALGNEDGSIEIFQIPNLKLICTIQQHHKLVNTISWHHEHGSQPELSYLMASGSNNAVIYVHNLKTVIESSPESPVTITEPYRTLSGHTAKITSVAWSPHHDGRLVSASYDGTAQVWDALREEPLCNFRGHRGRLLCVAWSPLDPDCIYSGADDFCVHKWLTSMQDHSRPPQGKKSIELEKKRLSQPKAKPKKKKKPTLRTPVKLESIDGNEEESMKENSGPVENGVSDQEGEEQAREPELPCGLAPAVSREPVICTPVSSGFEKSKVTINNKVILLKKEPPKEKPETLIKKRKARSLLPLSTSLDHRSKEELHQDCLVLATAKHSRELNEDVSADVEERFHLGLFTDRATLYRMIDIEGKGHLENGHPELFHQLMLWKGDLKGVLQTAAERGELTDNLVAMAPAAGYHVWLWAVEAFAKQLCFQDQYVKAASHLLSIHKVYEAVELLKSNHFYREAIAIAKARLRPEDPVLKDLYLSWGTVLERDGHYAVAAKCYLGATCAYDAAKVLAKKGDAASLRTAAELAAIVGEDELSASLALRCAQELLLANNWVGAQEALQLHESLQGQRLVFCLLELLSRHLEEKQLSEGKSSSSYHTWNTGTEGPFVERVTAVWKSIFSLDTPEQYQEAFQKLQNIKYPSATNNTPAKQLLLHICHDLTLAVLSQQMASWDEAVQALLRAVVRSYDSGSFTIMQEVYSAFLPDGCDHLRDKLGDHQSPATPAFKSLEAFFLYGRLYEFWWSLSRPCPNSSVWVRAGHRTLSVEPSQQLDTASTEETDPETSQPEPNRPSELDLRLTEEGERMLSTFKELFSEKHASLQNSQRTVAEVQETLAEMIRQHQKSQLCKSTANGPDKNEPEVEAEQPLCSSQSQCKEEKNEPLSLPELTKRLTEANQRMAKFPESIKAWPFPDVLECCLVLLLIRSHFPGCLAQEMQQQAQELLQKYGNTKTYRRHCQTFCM
Sequence of UniProt Q9Y613 (Q9Y613 whole entry, looked up): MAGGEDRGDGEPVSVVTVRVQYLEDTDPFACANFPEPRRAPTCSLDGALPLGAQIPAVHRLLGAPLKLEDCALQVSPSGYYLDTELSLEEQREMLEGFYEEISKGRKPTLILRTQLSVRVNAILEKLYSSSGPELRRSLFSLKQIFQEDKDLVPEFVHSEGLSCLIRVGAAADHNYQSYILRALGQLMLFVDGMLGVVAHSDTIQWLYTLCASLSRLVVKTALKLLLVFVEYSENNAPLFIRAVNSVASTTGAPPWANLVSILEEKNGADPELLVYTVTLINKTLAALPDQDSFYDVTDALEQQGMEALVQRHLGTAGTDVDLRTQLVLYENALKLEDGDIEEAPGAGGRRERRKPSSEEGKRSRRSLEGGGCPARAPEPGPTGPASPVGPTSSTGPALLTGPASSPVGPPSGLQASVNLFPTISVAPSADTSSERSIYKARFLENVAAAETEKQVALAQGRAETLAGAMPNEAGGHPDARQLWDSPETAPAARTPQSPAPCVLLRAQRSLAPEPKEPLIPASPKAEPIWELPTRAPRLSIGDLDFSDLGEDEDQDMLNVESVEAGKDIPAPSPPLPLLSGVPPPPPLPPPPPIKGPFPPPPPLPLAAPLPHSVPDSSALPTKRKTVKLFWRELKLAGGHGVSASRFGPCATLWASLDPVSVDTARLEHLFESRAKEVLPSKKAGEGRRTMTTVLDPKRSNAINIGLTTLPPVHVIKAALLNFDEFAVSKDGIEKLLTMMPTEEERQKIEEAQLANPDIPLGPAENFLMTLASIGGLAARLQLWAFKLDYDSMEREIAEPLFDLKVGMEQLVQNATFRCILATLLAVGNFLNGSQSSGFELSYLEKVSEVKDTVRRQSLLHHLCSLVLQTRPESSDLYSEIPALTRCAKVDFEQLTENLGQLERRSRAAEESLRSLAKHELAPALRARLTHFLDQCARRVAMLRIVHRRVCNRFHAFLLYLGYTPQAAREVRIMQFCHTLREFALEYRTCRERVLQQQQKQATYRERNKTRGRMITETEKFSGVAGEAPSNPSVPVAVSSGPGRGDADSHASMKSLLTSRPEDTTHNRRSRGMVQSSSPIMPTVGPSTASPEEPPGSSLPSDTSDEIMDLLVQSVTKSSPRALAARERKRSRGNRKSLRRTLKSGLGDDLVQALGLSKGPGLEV
Sequence of UniProt Q96JB3 (Q96JB3 whole entry, looked up): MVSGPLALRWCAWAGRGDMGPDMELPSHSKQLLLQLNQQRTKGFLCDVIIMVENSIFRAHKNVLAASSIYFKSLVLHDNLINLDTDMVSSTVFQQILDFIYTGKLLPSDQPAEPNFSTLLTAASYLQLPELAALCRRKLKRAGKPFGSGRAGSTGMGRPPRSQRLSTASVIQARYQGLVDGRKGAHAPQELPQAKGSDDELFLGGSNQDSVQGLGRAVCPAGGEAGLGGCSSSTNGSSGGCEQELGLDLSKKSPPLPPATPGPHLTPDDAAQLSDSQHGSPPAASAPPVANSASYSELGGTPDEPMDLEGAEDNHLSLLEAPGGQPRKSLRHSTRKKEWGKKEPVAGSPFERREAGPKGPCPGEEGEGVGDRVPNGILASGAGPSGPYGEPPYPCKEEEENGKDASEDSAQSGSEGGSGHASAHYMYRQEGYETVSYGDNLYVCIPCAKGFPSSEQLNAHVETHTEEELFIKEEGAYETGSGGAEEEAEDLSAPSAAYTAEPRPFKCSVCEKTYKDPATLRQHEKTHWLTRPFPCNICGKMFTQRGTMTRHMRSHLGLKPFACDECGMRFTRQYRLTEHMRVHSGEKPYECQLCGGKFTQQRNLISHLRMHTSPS
Sequence of UniProt Q02790 (Q02790 whole entry, looked up): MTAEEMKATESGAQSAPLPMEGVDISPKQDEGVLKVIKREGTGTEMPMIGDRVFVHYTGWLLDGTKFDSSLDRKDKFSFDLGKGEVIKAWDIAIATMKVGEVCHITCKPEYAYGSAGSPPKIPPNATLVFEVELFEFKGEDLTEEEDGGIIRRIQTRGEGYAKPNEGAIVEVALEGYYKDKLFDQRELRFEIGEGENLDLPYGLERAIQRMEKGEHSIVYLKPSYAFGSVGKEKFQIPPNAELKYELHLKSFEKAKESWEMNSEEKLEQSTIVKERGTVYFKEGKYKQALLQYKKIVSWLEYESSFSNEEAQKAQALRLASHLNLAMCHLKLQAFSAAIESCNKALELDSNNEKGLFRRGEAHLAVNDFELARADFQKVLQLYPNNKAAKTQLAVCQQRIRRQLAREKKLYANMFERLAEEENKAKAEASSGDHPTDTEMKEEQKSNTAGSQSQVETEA
Sequence of UniProt P05114 (P05114 whole entry, looked up): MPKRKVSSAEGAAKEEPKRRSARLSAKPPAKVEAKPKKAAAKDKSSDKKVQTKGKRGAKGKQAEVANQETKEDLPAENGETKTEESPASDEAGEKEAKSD
Sequence of UniProt P78417 (P78417 whole entry, looked up): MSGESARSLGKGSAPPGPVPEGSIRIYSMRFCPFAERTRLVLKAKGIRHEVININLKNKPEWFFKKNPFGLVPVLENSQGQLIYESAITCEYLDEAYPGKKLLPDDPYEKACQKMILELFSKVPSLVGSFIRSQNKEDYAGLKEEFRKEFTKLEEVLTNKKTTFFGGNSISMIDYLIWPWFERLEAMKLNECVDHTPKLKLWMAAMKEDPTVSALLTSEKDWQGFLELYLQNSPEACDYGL

H3-3A (UniProt P84243) was tested. Which log2 fold change did it give?
Its log2 fold change is -0.004.

With HPCAL1 (UniProt P37235) as the target, how does the log2 fold change read?
Its log2 fold change is 0.007.

Which log2 fold change does the source give for GPS2 (UniProt Q13227) here?
Its log2 fold change is 0.015.

How did the log2 fold change turn out when FLNA (UniProt P21333) was run?
The log2 fold change was -0.11.

For HDAC7 isoform 5 (UniProt Q8WUI4), which log2 fold change is on record?
Its log2 fold change is -0.008.

Which log2 fold change does the source give for GSTO1 (UniProt P78417) here?
The log2 fold change was -0.024.

Which log2 fold change does the source give for GLRX3 (UniProt O76003) here?
The log2 fold change was 0.04.

Which log2 fold change does the source give for GOLGA6B (UniProt A6NDN3) here?
Its log2 fold change is 0.043.

Which log2 fold change does the source give for ICMT (UniProt O60725) here?
The log2 fold change was 0.047.

FHOD1 (UniProt Q9Y613) was tested. Which log2 fold change did it give?
The log2 fold change was -0.033.

For FBXO6 (UniProt Q9NRD1), which log2 fold change is on record?
The log2 fold change was 0.013.

For GSE1 (UniProt Q14687), which log2 fold change is on record?
The log2 fold change was -0.151.

How did the log2 fold change turn out when FIBP (UniProt O43427) was run?
Its log2 fold change is 0.091.

For GEMIN5 (UniProt Q8TEQ6), which log2 fold change is on record?
Its log2 fold change is -0.004.

With HMGN1 (UniProt P05114) as the target, how does the log2 fold change read?
Its log2 fold change is 0.042.

Which log2 fold change does the source give for FKBP4 (UniProt Q02790) here?
Its log2 fold change is -0.032.

With FBXO42 (UniProt Q6P3S6) as the target, how does the log2 fold change read?
Its log2 fold change is -0.022.

How did the log2 fold change turn out when HNRNPK isoform 3 (UniProt P61978) was run?
Its log2 fold change is 0.014.

How did the log2 fold change turn out when IDH3A isoform 2 (UniProt P50213) was run?
The log2 fold change was 0.118.

IFI30 (UniProt P13284) was tested. Which log2 fold change did it give?
Its log2 fold change is -0.066.

HS1BP3 (UniProt Q53T59) was tested. Which log2 fold change did it give?
Its log2 fold change is -0.046.

Which log2 fold change does the source give for FERMT3 (UniProt Q86UX7) here?
The log2 fold change was -0.026.

With FYB1 isoform 3 (UniProt O15117) as the target, how does the log2 fold change read?
Its log2 fold change is -0.09.

With GEMIN2 (UniProt O14893) as the target, how does the log2 fold change read?
The log2 fold change was 0.044.

HIC2 (UniProt Q96JB3) was tested. Which log2 fold change did it give?
Its log2 fold change is 0.163.

The targets below were run with CC1=C(SC2=C1C(=N[C@H](C3=NN=C(N32)C)CC(=O)N)C4=CC=C(C=C4)Cl)C in the same assay as above.
Outline: as §1

How did the log2 fold change turn out when H3-3A (UniProt P84243) was run?
Its log2 fold change is 0.053.

For HPCAL1 (UniProt P37235), which log2 fold change is on record?
The log2 fold change was -0.011.

FLNA (UniProt P21333) was tested. Which log2 fold change did it give?
The log2 fold change was 0.016.

With HDAC7 isoform 5 (UniProt Q8WUI4) as the target, how does the log2 fold change read?
The log2 fold change was 0.039.

With GSTO1 (UniProt P78417) as the target, how does the log2 fold change read?
The log2 fold change was 0.028.

GLRX3 (UniProt O76003) was tested. Which log2 fold change did it give?
The log2 fold change was 0.072.

For FCHO1 (UniProt O14526), which log2 fold change is on record?
Its log2 fold change is 0.013.

GAK (UniProt O14976) was tested. Which log2 fold change did it give?
Its log2 fold change is 0.095.

For FIZ1 (UniProt Q96SL8), which log2 fold change is on record?
The log2 fold change was -0.297.

With HNRNPUL1 (UniProt M0R247) as the target, how does the log2 fold change read?
Its log2 fold change is 0.079.

For FHOD1 (UniProt Q9Y613), which log2 fold change is on record?
Its log2 fold change is -0.065.

With FBXO6 (UniProt Q9NRD1) as the target, how does the log2 fold change read?
Its log2 fold change is 0.087.

For GSE1 (UniProt Q14687), which log2 fold change is on record?
Its log2 fold change is 0.029.

For GREB1 (UniProt Q4ZG55), which log2 fold change is on record?
The log2 fold change was 0.095.

For FIBP (UniProt O43427), which log2 fold change is on record?
The log2 fold change was 0.152.

Which log2 fold change does the source give for GEMIN5 (UniProt Q8TEQ6) here?
Its log2 fold change is -0.019.

How did the log2 fold change turn out when HMGN1 (UniProt P05114) was run?
Its log2 fold change is -0.023.

FKBP4 (UniProt Q02790) was tested. Which log2 fold change did it give?
Its log2 fold change is 0.042.

With FBXO42 (UniProt Q6P3S6) as the target, how does the log2 fold change read?
The log2 fold change was 0.017.

For IDH3A isoform 2 (UniProt P50213), which log2 fold change is on record?
Its log2 fold change is 0.251.

How did the log2 fold change turn out when FOXO3 (UniProt O43524) was run?
Its log2 fold change is 0.065.

How did the log2 fold change turn out when IFI30 (UniProt P13284) was run?
Its log2 fold change is 0.01.

With HS1BP3 (UniProt Q53T59) as the target, how does the log2 fold change read?
The log2 fold change was 0.087.

Which log2 fold change does the source give for GAB2 (UniProt Q9UQC2) here?
The log2 fold change was 0.153.

Which log2 fold change does the source give for FERMT3 (UniProt Q86UX7) here?
The log2 fold change was 0.066.

Which log2 fold change does the source give for FMR1 (UniProt Q06787) here?
Its log2 fold change is -0.237.

For GEMIN2 (UniProt O14893), which log2 fold change is on record?
Its log2 fold change is 0.013.

How did the log2 fold change turn out when HIC2 (UniProt Q96JB3) was run?
Its log2 fold change is -0.053.
